Shown are actives, neighbours in structure and some others; about 2.7% of the full set was active somewhere.
CF NFkB block: blocks PAF-induced NF-kB reporter in cystic fibrosis cells; KKLEB NF-kB-GFP reporter, GFP fluorescence overnight; inhibition, % at 5 µM; hit rate 0.86% among 360,000; AID 588850;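 active means at least 50% inhibition at 5 µM, scaled per plate between neutral and stimulator controls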;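 further: PAF is a Pseudomonas aeruginosa culture filtrate used as stimulus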
Shn3 inh set2: inhibitors of Schnurri-3 3'UTR reporter in osteoblasts. Clone20 osteoblast Shn3 3'UTR firefly luciferase, 24 h. AID 588674. inhibition, % at 12.5 µM. hit rate 0.52% among 360,000;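 active means mean inhibition of at least 75% with every replicate also reaching 75%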
TRPM1 prom inh: reduces MITF-dependent TRPM1 promoter luciferase signal; SK-MEL-5 TRPM1 promoter luciferase, 24 h; hit rate 0.83% among 330,000; inhibition, % at 12.5 µM;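 active means mean inhibition across replicates of 60% or more, whatever share of single replicates reaches that level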
KKLEB cytotox: reduces viability of KKLEB cystic fibrosis airway cells; KKLEB CF airway cells viability, ATPlite luminescence, overnight; hits give low values; cells stimulated with P. aeruginosa culture filtrate; hit rate 0.36% among 360,000; activity change (cytotoxicity), % at 5 µM;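 active means corrected activity change at or below -50% at 5 µM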
HIF-2a inh: HIF-2a inhibition | 786-0 RCC cells HIF-2a reporter, luciferase luminescence, overnight | hit rate 0.72% among 360,000 | inhibition, % at 18.8 µM;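 active means inhibition of the luminescence signal of 40% or more relative to plate controls, in a single-dose primary screen at 18.75 µM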
Peg3 prom inh-1: reduces Peg3 promoter-driven luciferase expression in HeLa | hit rate 1.7% among 360,000 | inhibition, % at 20 µM | AID 588405 | HeLa PEG-Prom luciferase reporter, luminescence, overnight;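 active means inhibition of at least 50% at 20 µM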
Peg3 prom inh-2: Peg3 promoter inhibition confirmation. HeLa PEG-Prom luciferase reporter, luminescence, overnight. AID 602417. shares compounds with Peg3 prom inh-1. inhibition, % at 20 µM. hit rate 84% among 1,300;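 active means at 20 µM dose, 40% or more inhibition averaged across four replicates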
Of the large screens only hits and unclear results are named; the others gave an inactive call (follow-up assays come after a bar, where shown).

COc1ccccc1C(=O)NCCC(=O)Nc1nc2ccccc2[nH]1	none
CC(=O)Nc1cccc(-c2ccnc3c2CC(C(=O)NCc2cccs2)O3)c1 (stereo unspecified)	none (no result: TRPM1 prom inh)
CC(=O)NC(c1ccc(Cl)cc1)c1ccc2cccnc2c1O (stereo unspecified)	Shn3 inh set2 87.3, Peg3 prom inh-1 60.2 | Peg3 prom inh-2 70.3
O=C(CCCOc1ccc(Cl)cc1Cl)N/N=C/c1ccccc1O	Peg3 prom inh-1 52
COc1ccccc1-c1nc(C(=O)NCC2CCCO2)cc2c1[nH]c1ccccc12 (stereo unspecified)	none (no result: TRPM1 prom inh)
CCSC1=C(C#N)C2(CCCCC2)C(C#N)C(=O)N1 (stereo unspecified)	Peg3 prom inh-1 54
O=C(N/N=C/c1ccc([N+](=O)[O-])s1)c1ccncc1	TRPM1 prom inh inconclusive
O=c1[nH]cc(F)c(=O)n1C1OC(CO)C(O)C1O (stereo unspecified)	none (no result: CF NFkB block, Shn3 inh set2, TRPM1 prom inh, KKLEB cytotox, Peg3 prom inh-1)
Cc1ncc(CO)c(/C=N/NC(=S)Nc2ccc(F)cc2)c1O	none
O=C(NCc1ccncc1)[C@@H]1CCCN1C(=O)[C@H]1CCCN1C(=O)c1cccc(Cl)c1	none (no result: CF NFkB block, Shn3 inh set2, TRPM1 prom inh, KKLEB cytotox, Peg3 prom inh-1)
O=C1c2cccc(NCCNCCO)c2C(=O)c2cccc(NCCNCCO)c21	TRPM1 prom inh 80.7, HIF-2a inh 78.3, Peg3 prom inh-1 99.4 | Peg3 prom inh-2 inactive
CCC(=O)NC(c1ccc(C)cc1)c1ccc2cccnc2c1O (stereo unspecified)	Shn3 inh set2 89.8, TRPM1 prom inh inconclusive, Peg3 prom inh-1 60.5 | Peg3 prom inh-2 68.5
COc1ccc(CCN2C(=O)C=CC2=O)cc1OC	HIF-2a inh 55, Peg3 prom inh-1 96 | Peg3 prom inh-2 98
Cc1cnc(NC(=O)c2ccc(OCC3CCCO3)cc2)s1 (stereo unspecified)	Peg3 prom inh-1 53 | Peg3 prom inh-2 inactive
O=C(O)c1cccc(COc2ccc(CO)cc2Cl)c1	Shn3 inh set2 89.5, TRPM1 prom inh 104.8, HIF-2a inh 88.8, Peg3 prom inh-1 100.0 | Peg3 prom inh-2 87.8
COC(=O)[C@@]12C[C@@H](CC(=O)NCCCCc3ccccc3)C(=O)N(Cc3ccc4c(c3)OCO4)C1=CCC(C)(C)C2	none (no result: CF NFkB block, Shn3 inh set2, TRPM1 prom inh, KKLEB cytotox, Peg3 prom inh-1)
CC1(C(=O)NS(=O)(=O)c2ccc(Cl)cc2)CCN1C(=O)CCC1CCCC1 (stereo unspecified)	none (no result: TRPM1 prom inh)
Clc1ccccc1/C=C/c1nc(-c2ccccn2)no1	TRPM1 prom inh inconclusive, HIF-2a inh 63.1, Peg3 prom inh-1 61.3 (no result: Shn3 inh set2) | Peg3 prom inh-2 46.8
CC(C)(C)c1ccc(C(=O)NCCN2CCOCC2)cc1	none
CCCCC(=O)NC(c1ccc(OC)cc1)c1ccc2cccnc2c1O (stereo unspecified)	Shn3 inh set2 90.6, Peg3 prom inh-1 51.9 (no result: TRPM1 prom inh) | Peg3 prom inh-2 69.4
C[C@H]1CN([C@@H](C)CO)C(=O)c2cc(Br)cnc2O[C@H]1CN(C)C(=O)Cc1ccccn1	none (no result: TRPM1 prom inh)
CCCC(=O)NC(c1ccc(C(C)C)cc1)c1ccc2cccnc2c1O (stereo unspecified)	Shn3 inh set2 90.9, Peg3 prom inh-1 66.7 | Peg3 prom inh-2 70.0
COc1ccc(-c2nc3c4ccccc4ccn3c2Cc2cccc(F)c2)cc1OC	none (no result: TRPM1 prom inh)
CCCc1nc(SCC(=O)N2CCCc3ccccc32)c2c(=O)n(C)c(=O)n(C)c2n1	Peg3 prom inh-1 53.3 (no result: TRPM1 prom inh) | Peg3 prom inh-2 46.4
CC1(C(=O)Nc2nccs2)CCN1C(=O)CC(c1ccccc1)c1ccccc1 (stereo unspecified)	none (no result: TRPM1 prom inh)
CCN1CCN(C(c2ccc(C(F)(F)F)cc2)c2ccc3cccnc3c2O)CC1 (stereo unspecified)	TRPM1 prom inh 66, HIF-2a inh 49, Peg3 prom inh-1 55 | Peg3 prom inh-2 60
CCOC(=O)[C@]12CCCC=C1N(CCc1ccc(OC)c(OC)c1)C(=O)[C@H](CC(=O)NCCc1ccccc1OC)C2	none (no result: CF NFkB block, Shn3 inh set2, TRPM1 prom inh, KKLEB cytotox, Peg3 prom inh-1)
COCC(=O)N(C)C[C@H]1Oc2cc(C#Cc3cccnc3)ccc2S(=O)(=O)N([C@H](C)CO)C[C@H]1C	none (no result: TRPM1 prom inh)
Cc1ccccc1C(=O)N1CCC1(C)C(=O)NC(C)C (stereo unspecified)	none (no result: TRPM1 prom inh)
CCOc1cc2c(c3c1C(c1ccccc1)N(S(=O)(=O)c1ccc(C)cc1)C3)C(=O)C=CC2=O (stereo unspecified)	CF NFkB block 56, Shn3 inh set2 99, KKLEB cytotox -67, HIF-2a inh 68, Peg3 prom inh-1 101 (no result: TRPM1 prom inh)
O=C(Nc1ccccc1)c1nc[nH]c1C(=O)NCCN(CCNC(=O)c1[nH]cnc1C(=O)Nc1ccccc1)CCNC(=O)c1[nH]cnc1C(=O)Nc1ccccc1	none
COc1ccccc1N1CCN(C(=O)CSc2ccccc2)CC1	none
COc1ccc(/C=C/C(=O)Nc2ccc(OC)nc2)cc1	none
